The structures appear in SMILES notation. The campaign covered roughly 58,000 compounds. About 3,400 (5.9%) were called active. The entries come from a sample that favours actives as a whole. A number with no mark means an inactive call.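 The calls were made as follows: active = luminescence count or its row- and column-corrected plate score outside the 99.7% band of the plate's sample wells, on either side; inactive = the rest.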

Chain of D(1A) dopamine receptor (Homo sapiens) (P21728 whole entry, looked up): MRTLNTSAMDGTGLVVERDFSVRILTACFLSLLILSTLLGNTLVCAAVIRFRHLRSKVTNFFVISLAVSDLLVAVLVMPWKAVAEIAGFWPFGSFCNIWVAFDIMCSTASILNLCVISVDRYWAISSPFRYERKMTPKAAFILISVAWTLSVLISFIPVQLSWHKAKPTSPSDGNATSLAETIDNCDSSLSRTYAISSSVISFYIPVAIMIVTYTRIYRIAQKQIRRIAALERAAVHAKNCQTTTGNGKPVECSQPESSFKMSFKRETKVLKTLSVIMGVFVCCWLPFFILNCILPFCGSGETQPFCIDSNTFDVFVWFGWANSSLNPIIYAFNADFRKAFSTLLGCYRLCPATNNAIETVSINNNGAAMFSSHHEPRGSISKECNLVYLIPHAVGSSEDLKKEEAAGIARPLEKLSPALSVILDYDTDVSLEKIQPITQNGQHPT

The assay addresses D(1A) dopamine receptor (Homo sapiens) (UniProt P21728). The assay can be described thus: D1 CRE-luciferase signal change, two-sided – cell-based, HEK293 D1, dopamine EC30, D1 allosteric modulator project, primary screen (AID 641). Particulars: dopamine EC30 potentiation, at 10 µM, actives deviate in either direction.
Take `CC1(C)CC(=O)C(C=NCc2cccnc2)=C(O)C1`: the B-score was 1.34.

Turning to `c1ccc(Nc2nc(-c3ccncc3)cs2)nc1`, the B-score was -2.02.

In the case of `O=C(O)COc1nsnc1N1CCOCC1`, the B-score was 0.787.

In the case of `O=C(NCCN1CCOCC1)c1ccc2c(c1)ncn2C1CCCC1`, the B-score was -0.956.

For the compound `CCn1nnc(NC(=O)c2c(OC)cccc2OC)n1`, the B-score is -0.273.

For the compound `CCSC1=C(C#N)C(=O)n2c1cc1c2CCCC1`, the B-score is -0.914.

On to `CCCn1c(=O)c2[nH]c(C3CCCC3)nc2n(CCC)c1=O`, for which the B-score is 20 (active).

On to `Cc1ccc(-n2ncc3c2ncn2nc(-c4ccco4)nc32)c(C)c1`, for which the B-score is 0.753.

Consider `CC1(C)CC(=O)C=C(NCc2ccncc2)C1`, for which the B-score was 0.0608.

For `Cc1cc(C)c2c(n1)nn1c(N3CCN(c4cccc(Cl)c4)CC3)cc(C)nc21`, the B-score is -0.0327.

With `CS(=O)(=O)N(CC(=O)N1CCOCC1)c1ccc2c3c(cccc13)CC2`, the B-score was 1.66.

For `CC(=O)Oc1ccc(C)cc1N1C(=O)c2ccc(C(=O)O)cc2C1=O`, the B-score was -0.324.

Turning to `CC(=O)NC(C)c1nc2ccccc2n1Cc1ccccc1F` (stereo not drawn), the B-score is 0.517.

For `COc1cc(NS(=O)(=O)c2ccccc2)ccc1-n1nc(C)cc1C`, the B-score was -0.763.

On to `N#CCCN1CCN(S(=O)(=O)c2ccc(S(=O)(=O)N3CCCC3)cc2)CC1`, for which the B-score is 0.478.

Regarding `COc1ccc(CCN2CNc3c(c(=O)n(C)c(=O)n3C)C2)cc1OC`, the B-score is -0.27.

As for `CC(C)(C)Nc1c(N)c(=O)oc2ccccc12`, the B-score is -1.25.

`CCOC(=O)c1cc2n(c1C)-c1ccccc1C2=O`: the B-score was 4.61 (active).

As to `O=C(CCN1C(=O)COc2ccccc21)NCCCN1CCN(c2ccc(F)cc2)CC1`, the B-score was -2.68 (active).

Turning to `O=C1c2oc3ccc(Br)cc3c(=O)c2C(c2cccc(F)c2)N1CCO` (stereo not drawn), the B-score is -0.882.

`O=C(Nc1nc(-c2ccncc2)cs1)C1COc2ccccc2O1` (stereo not drawn): the B-score was 1.39.

Turning to `CC1Cc2ccccc2N1C(=O)Cn1cnc2ccccc2c1=O` (stereo not drawn), the B-score was -0.115.

With `CC1(C)CC(=O)C(C=NCCC2=CCCCC2)=C(O)C1`, the B-score was 1.52.

Take `CCN(CC)C(=O)CSc1nnc(-c2cccc(OC)c2)o1`: the B-score is -0.393.

With `CC(=O)c1cccc(NC(=O)c2ccncc2)c1`, the B-score is -0.215.

Consider `CN(C)CCCNc1c2c(c(C#N)c3nc4ccccc4n13)CCC2`, for which the B-score is 0.142.

As for `C1=C(CCNc2ncnc3c2cnn3-c2ccccc2)CCCC1`, the B-score was -1.37.

As to `Cc1cccc(NC(=O)CSC(N)=O)c1C`, the B-score was -0.0507.

For the compound `CC1CCCN(Cc2nc3c(c(=O)n(C)c(=O)n3C)n2Cc2cccc3ccccc23)C1` (stereo not drawn), the B-score was -0.313.

As to `CCOc1ccccc1Oc1cn[nH]c1-c1ccc(OC)cc1O`, the B-score was -0.51.

`COC(=O)C1=CN(C)C=C(C(=O)OC)C1c1ccc(Cl)cc1Cl`: the B-score is 0.625.

On to `CCCSc1nc2c(c(=O)n(C)c(=O)n2C)n1Cc1ccc(C)cc1`, for which the B-score was 1.94.

For the compound `CC(Nc1nc(N2CCCC2)nc2ccccc12)c1ccccc1` (stereo not drawn), the B-score is -4.18 (active).

Consider `CCCCNc1nc2ccccc2nc1NS(=O)(=O)c1cccs1`, for which the B-score is 19.3 (active).

In the case of `CC/C(=N\O)C(C)(C)/[N+]([O-])=C/c1ccc(Br)cc1`, the B-score is 0.458.

As for `CCOC(=O)Cc1c(C)nc2c(C#N)c(C)nn2c1C`, the B-score is -0.671.

Regarding `c1csc(-c2cn3c(n2)SCC3)c1`, the B-score is -0.433.

`c1ccc(-n2ncc(-c3nn[nH]n3)n2)cc1`: the B-score is -1.26.

Take `CCn1cc(C(=O)NCC2COc3ccccc3O2)c2cc(OC)c(OC)cc2c1=O` (stereo not drawn): the B-score is 5.22 (active).

As for `CCOC(=O)C1=C(C)NC(C)=C(C(=O)OCC)C1c1ccccn1`, the B-score was -0.891.

Take `CC(C)(CNCC(O)c1ccccc1)N1CCOCC1` (stereo not drawn): the B-score is 0.153.

Take `Cc1ccc(S(=O)(=O)N2CC(=O)Nc3ccccc32)cc1C`: the B-score was 0.0538.

For `CN(C)c1nc(N)nc(CSc2nnnn2-c2cccc3ccccc23)n1`, the B-score was 7.63 (active).

In the case of `Cn1c(=O)[nH]c(=O)c2c1nc(N1CCN(CCO)CC1)n2CCSc1nc2ccccc2s1`, the B-score was 0.525.

Turning to `Cc1noc(C)c1S(=O)(=O)N(CC(=O)NCc1ccc(Cl)cc1)c1ccc2c(c1)OCO2`, the B-score was 0.0431.

As for `COc1ccc(-c2nnco2)cc1OC`, the B-score is 9.98 (active).

On to `CC(C)(C)NC(=O)c1cc(NC(=O)c2ccco2)cc(NC(=O)c2ccco2)c1`, for which the B-score was -0.752.

On to `O=[n+]1c2c(n([O-])c3cc(Br)ccc31)CCC2`, for which the B-score was -0.651.

Turning to `CCOc1ccc2c(c1)cc(CN(C(=O)CC)C1CCCCC1)c1nnnn12`, the B-score is 12.6 (active).

With `CCOc1cc(/C=N/O)cc(Br)c1OC`, the B-score was 10.9 (active).

Turning to `CC1=C(C(N)=O)C(c2ccc3c(c2)OCO3)n2nc(-c3cccc(C)c3)nc2N1` (stereo not drawn), the B-score was 0.00602.

On to `CCOCC(=O)Nc1sc2c(c1C(=O)OCC)CCCC2`, for which the B-score was -0.0785.

With `CCc1ccc(N(CC)c2ncnc3nc[nH]c23)cc1`, the B-score was -4.

Consider `CCn1cc(C(=O)N2CCN(Cc3ccc4c(c3)OCO4)CC2)c2cc(OC)c(OC)cc2c1=O`, for which the B-score was -1.2.

`O=C(NCc1ccccn1)c1ccc2nc(-c3ccco3)c(-c3ccco3)nc2c1`: the B-score is 7.64 (active).

Consider `Cc1nc(SC(C)C)[nH]c(=O)c1Cc1ccccc1`, for which the B-score was 0.348.

On to `Cc1ccccc1Cn1c(=O)[nH]c2ccccc21`, for which the B-score was -0.259.

As for `c1ccc2[nH]c(-c3nc4ccccc4[nH]3)nc2c1`, the B-score was -2.93 (active).

On to `Cc1ccc(C(=O)Nc2nnc(-c3ccncc3)s2)o1`, for which the B-score was -0.406.

Consider `CCOc1cccc(-n2nnnc2-c2ccc(OC)cc2)c1`, for which the B-score is 4.33 (active).

Consider `COc1ccc(S(=O)(=O)N2CCCCC2)cc1Br`, for which the B-score was -1.56.

Regarding `O=C(Cn1cnc2c(nnn2-c2ccccc2)c1=O)N1CCC(Cc2ccccc2)CC1`, the B-score is -0.43.

With `CCCCn1c(SCC(=O)NCC2CCCO2)nc2ccc(N3CCOCC3)cc2c1=O` (stereo not drawn), the B-score was 0.249.

With `CCCC(C(=O)N1CCOCC1)N1C(=O)C2C3C=CC(C3)C2C1=O` (stereo not drawn), the B-score was -0.388.

Consider `CNC(=O)CSc1nnc(CCc2ccccc2)n1-c1ccccc1`, for which the B-score is 0.762.

`COCCNC(=O)COc1ccc(C)c(C)c1`: the B-score was 0.751.

For the compound `O=C(C1=C(O)C(=O)N(c2ncccn2)C1c1cccs1)c1ccco1` (stereo not drawn), the B-score is -0.746.

Turning to `CCCC(C)n1[nH]c(=O)c2c(C)cc(C)nc21` (stereo not drawn), the B-score is 1.59.

Turning to `Cc1cc(C(F)(F)F)nn1CC(=O)N1CCCC1`, the B-score is 0.971.

For `Cc1cc(C(F)(F)F)nn1-c1nc(-c2ccco2)cc(C(F)(F)F)n1`, the B-score is 9.17 (active).

For the compound `CC(=O)c1ccc(Oc2cc(C)nc(-n3nc(C)cc3C)n2)cc1`, the B-score was 11.6 (active).

Consider `CC(C)Nc1nc(N(c2ccccc2)c2ccccc2)nc(-n2ccnc2)n1`, for which the B-score was 0.848.

In the case of `CCOc1cccc(NC(=O)CC#N)c1`, the B-score was -0.00988.

`CCOc1ccc(Nc2oc(Cc3ccccc3)nc2C#N)cc1`: the B-score is 3.11 (active).

For `CC(=O)CCS(=O)(=O)c1ccc(C)c(C)c1`, the B-score is 1.88.

For the compound `Cc1ccc(-n2ncc3c(=O)[nH]cnc32)c(C)c1`, the B-score is -0.523.

Take `CCOC(=O)c1cc(-c2ccc(Cl)s2)nc2c1c(C)nn2C`: the B-score is 0.665.

Regarding `COc1cccc(C2/C(=C(/O)c3ccc(F)cc3)C(=O)C(=O)N2CCN(C)C)c1` (stereo not drawn), the B-score was -0.0254.

`COc1cccc(-n2cc3c(c2-c2ccccc2)c(=O)n(C)c(=O)n3C)c1`: the B-score was 0.281.

Take `CCOc1ccc(NC(=O)Nc2cc(C)on2)cc1`: the B-score is -0.142.

Turning to `Cc1cc(Cl)c(S(=O)(=O)NCc2cccnc2)cc1OCC(N)=O`, the B-score was 0.213.

For the compound `Cc1ccc(C)c(NC(=O)CSc2nnc(Cc3cccn3C)n2-c2ccc(F)cc2)c1`, the B-score is -0.0122.

Regarding `COc1ccc(C2SCCN2S(=O)(=O)c2ccccc2)cc1OC` (stereo not drawn), the B-score was 0.2.

As for `COc1ccc(Br)cc1S(=O)(=O)N1CCN=C1C`, the B-score is -0.0562.

For the compound `COc1ccc(CCNC(=O)c2cc3sccc3n2C)cc1OC`, the B-score is 4.1 (active).

Regarding `CCOC(=O)CN1C(=O)C(O)(CC(=O)c2ccccn2)c2ccccc21` (stereo not drawn), the B-score was -0.341.

Turning to `CN1CCN(CC(O)COCc2ccc3c(c2)OCO3)CC1` (stereo not drawn), the B-score is 3.63 (active).

For the compound `CCCCn1nc(C(=O)N2CCc3ccccc32)c2ccccc2c1=O`, the B-score was 0.35.

As for `Cc1ccc(OCc2nc(C#N)c(N3CCCC3)o2)cc1`, the B-score was 2.17.

Take `COCCn1nnnc1CN1CCC(NC(=O)Nc2cccc(OC)c2)CC1`: the B-score is -0.857.

Take `O=C(CN1C(=O)CSc2ncccc21)N1CCOCC1`: the B-score was -0.0289.

`CCn1c(SCCC(C)C)nnc1-c1c[nH]c2ccccc12`: the B-score is -1.04.

As for `c1ccc(COc2nsnc2N2CCOCC2)cc1`, the B-score is 5.03 (active).

Turning to `CCC1C(C#N)=C(SC)NC2=C1C(=O)CC(C)(C)C2` (stereo not drawn), the B-score was -0.282.

With `CCOc1ccc2[nH]c(=O)c(CN(Cc3nnnn3Cc3ccccc3)CC3CCCO3)cc2c1` (stereo not drawn), the B-score was -0.307.

On to `CCOc1ccc2nc(NCCNS(=O)(=O)c3ccccc3)c(C#N)cc2c1`, for which the B-score is 0.768.

On to `CCOC(=O)c1ccccc1NC(=O)CC1Nc2ccccc2NC1=O` (stereo not drawn), for which the B-score was -0.897.

As to `CCCc1nc(SCC(=O)Nc2ccccc2OC)c2c(=O)n(C)c(=O)n(C)c2n1`, the B-score was 1.18.

The record behind these values is PubChem BioAssay AID641 (Vanderbilt High Throughput Screening Facility, 2007).
